Where “and” joins values, the source holds several entries; their conditions need not be identical. Equal entries are not always repeated. The campaign covered roughly 5,500 compounds. About 2,000 (36%) were called active. About 18% were inconclusive and are not listed. No stated cut-off is given here; in the data, active means normalized growth mostly below about 0.91 (no sharp cut-off); inconclusive means no clear call, values can overlap the other calls; inactive means mostly above about 0.92. Some of the results follow.
Test: chemical genetic growth profiling, strain panel (AID 1159580);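 further: tested at 20 µM; growth read once vehicle control cultures reached saturation at 30 °C; 1 = growth at the plate median or of vehicle wells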
Settings: growth OD

Measured: normalized growth

O=C(O)c1cc(=O)c2ccc(Cl)cc2[nH]1
inactive: S. cerevisiae deletion strains, locus YJR043C, strain POL32, stronger effect = lower value 1.03 | S. cerevisiae deletion strains, locus YJR075W, strain HOC1, stronger effect = lower value 1.02 and 1 | S. cerevisiae deletion strains, locus YKL009W, strain mrt4, stronger effect = lower value 0.99 | S. cerevisiae deletion strains, locus YKL068W, stronger effect = lower value 0.995 | S. cerevisiae deletion strains, locus YKL085W, strain MDH1 (second series), stronger effect = lower value 0.982 | S. cerevisiae deletion strains, locus YKL085W, strain MDH1, stronger effect = lower value 0.982 | S. cerevisiae deletion strains, locus YKL160W, strain elf1, stronger effect = lower value 1.05 | S. cerevisiae deletion strains, locus YKL190W, strain CNB1, stronger effect = lower value 1.01 | S. cerevisiae deletion strains, locus YKR001C, strain vps1, stronger effect = lower value 0.998 | S. cerevisiae deletion strains, locus YKR026C, strain gcn3, stronger effect = lower value 1.01 | S. cerevisiae deletion strains, locus YKR091W, strain srl3, stronger effect = lower value 1.01 | S. cerevisiae deletion strains, locus YLL001W, strain dnm1, stronger effect = lower value 1.02 | S. cerevisiae deletion strains, locus YLL026W, stronger effect = lower value 1.02 | S. cerevisiae deletion strains, locus YLL041C, strain sdh2, stronger effect = lower value 1.03 | S. cerevisiae deletion strains, locus YLR027C, strain aat2, stronger effect = lower value 1.03 | S. cerevisiae deletion strains, locus YLR039C, strain RIC1, stronger effect = lower value 1.02 | S. cerevisiae deletion strains, locus YLR058C, strain SHM2, stronger effect = lower value 1.02 | S. cerevisiae deletion strains, locus YLR102C, strain apc9, stronger effect = lower value 0.986 | S. cerevisiae deletion strains, locus YLR221C, strain rsa3, stronger effect = lower value 0.988 | S. cerevisiae deletion strains, locus YLR258W, strain gsy2, stronger effect = lower value 1.03 | S. cerevisiae deletion strains, locus YLR262C, strain YPT6 (second series), stronger effect = lower value 1 | S. cerevisiae deletion strains, locus YLR262C, strain YPT6, stronger effect = lower value 1.05 | S. cerevisiae deletion strains, locus YLR268W, strain sec22, stronger effect = lower value 0.986 | S. cerevisiae deletion strains, locus YLR320W, strain mms22, stronger effect = lower value 1.01 | S. cerevisiae deletion strains, locus YLR330W, strain CHS5, stronger effect = lower value 1.01 | S. cerevisiae deletion strains, locus YLR342W, strain FKS1 (second series), stronger effect = lower value 0.957 | S. cerevisiae deletion strains, locus YLR342W, strain FKS1, stronger effect = lower value 1.02 | S. cerevisiae deletion strains, locus YLR357W, strain rsc2, stronger effect = lower value 1.02 | S. cerevisiae deletion strains, locus YLR370C, strain arc18, stronger effect = lower value 1.02 | S. cerevisiae deletion strains, locus YLR371W, strain rom2, stronger effect = lower value 0.984 | S. cerevisiae deletion strains, locus YLR384C, strain iki3, stronger effect = lower value 1.01 | S. cerevisiae deletion strains, locus YLR418C, strain cdc73, stronger effect = lower value 0.974 | S. cerevisiae deletion strains, locus YML016C, strain PPZ1, stronger effect = lower value 1.02 | S. cerevisiae deletion strains, locus YML032C, strain rad52, stronger effect = lower value 0.996 | S. cerevisiae deletion strains, locus YML120C, strain ndi1, stronger effect = lower value 1.01 | S. cerevisiae deletion strains, locus YML124C, strain tub3, stronger effect = lower value 0.998 | S. cerevisiae deletion strains, locus YMR058W, strain fet3, stronger effect = lower value 1.01 | S. cerevisiae deletion strains, locus YMR078C, strain ctf18, stronger effect = lower value 0.987 | S. cerevisiae deletion strains, locus YMR125W, strain sto1, stronger effect = lower value 1.01 | S. cerevisiae deletion strains, locus YMR129W, stronger effect = lower value 1.01 | S. cerevisiae deletion strains, locus YMR205C, strain PFK2, stronger effect = lower value 1.03 | S. cerevisiae deletion strains, locus YMR223W, strain ubp8, stronger effect = lower value 0.968 | S. cerevisiae deletion strains, locus YMR231W, strain pep5, stronger effect = lower value 1.01 | S. cerevisiae deletion strains, locus YMR263W, strain SAP30, stronger effect = lower value 1.03 | S. cerevisiae deletion strains, locus YMR307W, strain GAS1, stronger effect = lower value 0.978 | S. cerevisiae deletion strains, locus YNL067W, strain RPL9B, stronger effect = lower value 1.03 | S. cerevisiae deletion strains, locus YNL071W, strain lat1, stronger effect = lower value 1.01 | S. cerevisiae deletion strains, locus YNL128W, strain TEP1, stronger effect = lower value 1.03 | S. cerevisiae deletion strains, locus YNL153C, strain GIM3, stronger effect = lower value 1.04 | S. cerevisiae deletion strains, locus YNL175C, strain NOP13, stronger effect = lower value 1.01 | S. cerevisiae deletion strains, locus YNL197C, strain WHI3, stronger effect = lower value 1.02 | S. cerevisiae deletion strains, locus YNL209W, strain ssb2, stronger effect = lower value 1.01 | S. cerevisiae deletion strains, locus YNL224C, strain SQS1, stronger effect = lower value 1 | S. cerevisiae deletion strains, locus YNL233W, strain BNI4, stronger effect = lower value 1.03 | S. cerevisiae deletion strains, locus YNL248C, strain rpa49, stronger effect = lower value 1.08 | S. cerevisiae deletion strains, locus YNL250W, strain rad50, stronger effect = lower value 0.982 | S. cerevisiae deletion strains, locus YNL271C, strain bni1, stronger effect = lower value 0.992 | S. cerevisiae deletion strains, locus YNL298W, strain CLA4, stronger effect = lower value 0.999 | S. cerevisiae deletion strains, locus YNL307C, strain MCK1, stronger effect = lower value 0.988 | S. cerevisiae deletion strains, locus YNL322C, strain KRE1 (second series), stronger effect = lower value 1.06 | S. cerevisiae deletion strains, locus YNL322C, strain KRE1, stronger effect = lower value 1.01 and 1.02 | S. cerevisiae deletion strains, locus YNR049C, strain mso1, stronger effect = lower value 1 | S. cerevisiae deletion strains, locus YNR052C, strain pop2, stronger effect = lower value 0.99 | S. cerevisiae deletion strains, locus YOL006C, strain TOP1, stronger effect = lower value 1.11 | S. cerevisiae deletion strains, locus YOL012C, strain htz1 1.2 | S. cerevisiae deletion strains, locus YOL147C, strain pex11, stronger effect = lower value 0.994 | S. cerevisiae deletion strains, locus YOR001W, strain rrp6, stronger effect = lower value 0.96 | S. cerevisiae deletion strains, locus YOR061W, strain CKA2, stronger effect = lower value 1.01 | S. cerevisiae deletion strains, locus YOR069W, strain VPS5, stronger effect = lower value 1.01 | S. cerevisiae deletion strains, locus YOR070C, strain gyp1, stronger effect = lower value 1.01 | S. cerevisiae deletion strains, locus YOR080W, strain dia2, stronger effect = lower value 1 | S. cerevisiae deletion strains, locus YOR083W, strain WHI5 (second series), stronger effect = lower value 0.989 | S. cerevisiae deletion strains, locus YOR083W, strain WHI5, stronger effect = lower value 1.05 | S. cerevisiae deletion strains, locus YOR106W, strain vam3, stronger effect = lower value 1.05 | S. cerevisiae deletion strains, locus YOR136W, strain idh2, stronger effect = lower value 0.987 | S. cerevisiae deletion strains, locus YOR144C, strain elg1, stronger effect = lower value 0.984 | S. cerevisiae deletion strains, locus YOR184W, strain ser1, stronger effect = lower value 0.985 | S. cerevisiae deletion strains, locus YOR265W, strain rbl2, stronger effect = lower value 1 | S. cerevisiae deletion strains, locus YOR270C, strain vph1, stronger effect = lower value 1.04 | S. cerevisiae deletion strains, locus YOR290C, strain snf2, stronger effect = lower value 1.06 | S. cerevisiae deletion strains, locus YOR316C, strain cot1, stronger effect = lower value 0.994 | S. cerevisiae deletion strains, locus YPL051W, strain arl3, stronger effect = lower value 1.01 | S. cerevisiae deletion strains, locus YPL055C, strain LGE1, stronger effect = lower value 1.07 | S. cerevisiae deletion strains, locus YPL078C, strain atp4, stronger effect = lower value 1.06 | S. cerevisiae deletion strains, locus YPL106C, strain sse1, stronger effect = lower value 1.06 | S. cerevisiae deletion strains, locus YPL240C, strain hsp82, stronger effect = lower value 1.02 | S. cerevisiae deletion strains, locus YPL241C, strain CIN2, stronger effect = lower value 1.01 | S. cerevisiae deletion strains, locus YPR119W, strain clb2, stronger effect = lower value 0.989 | S. cerevisiae deletion strains, locus YPR141C, strain kar3, stronger effect = lower value 0.99 | S. cerevisiae deletion strains, locus YPR163C, strain tif3, stronger effect = lower value 0.986 | S. cerevisiae deletion strains, locus YPR167C, strain met16, stronger effect = lower value 0.989 | S. cerevisiae deletion strains, strain wtn01, stronger effect = lower value 0.98 | S. cerevisiae strains, strain wild type, stronger effect = lower value 1.02
